Test results reported in PubChem BioAssay (Tox21).
Inconclusive results are not listed. Activity calls are given as the source filed them. Calls come from the whole dose curve; as a rule, active = well fitted inhibition curve with a large enough effect in the repeat runs; inconclusive = weak or mixed curves; inactive = no such curve, though single readings can be large or run the other way.

biological target: Cytochrome P450 3A4 (Homo sapiens) (UniProt P08684); assay: Cytochrome P450 Family 3 Subfamily A Member 4 (CYP3A4) small molecule antagonists: luciferase reporter qHTS assay (AID 1671201); conditions: P450-Glo CYP3A4 enzyme, luciferin luminescence, 1 h; series mostly up to 115 µM; activity change, negative = inhibition: at the top concentration; note: nearly all actives have a fitted effect of over 50% in size
Procedure, shortened: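 Relative luminescence units after 20 min with luciferin detection reagent served as read-out. Beforehand, CYP3A4 turned over a proluciferin substrate for 1 h at room temperature with NADPH regeneration, following 10 min compound preincubation.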
% is set by controls: 0 for no effect and ±100 for the full control effect; potency is the fitted concentration of half-maximal effect.

Chain of Cytochrome P450 3A4 (Homo sapiens) (P08684 whole entry, looked up): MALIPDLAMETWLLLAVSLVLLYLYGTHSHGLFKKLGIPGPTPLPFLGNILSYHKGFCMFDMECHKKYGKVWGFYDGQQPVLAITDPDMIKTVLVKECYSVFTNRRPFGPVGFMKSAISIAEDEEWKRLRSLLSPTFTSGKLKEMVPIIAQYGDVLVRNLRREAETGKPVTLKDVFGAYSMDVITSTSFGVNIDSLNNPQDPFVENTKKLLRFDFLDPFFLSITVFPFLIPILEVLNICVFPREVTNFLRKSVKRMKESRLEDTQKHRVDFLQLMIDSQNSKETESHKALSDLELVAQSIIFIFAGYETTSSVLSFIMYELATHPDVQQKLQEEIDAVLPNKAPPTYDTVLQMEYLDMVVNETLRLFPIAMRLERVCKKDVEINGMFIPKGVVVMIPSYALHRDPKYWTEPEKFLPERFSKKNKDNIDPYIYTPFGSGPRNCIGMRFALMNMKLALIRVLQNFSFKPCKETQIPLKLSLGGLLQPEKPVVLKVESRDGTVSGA

Structure (SMILES) | activity change, negative = inhibition | Potency
COC(=O)C1=C(C)NC(C)=C(C(=O)OCCN2CCN(C(c3ccccc3)c3ccccc3)CC2)C1c1cccc([N+](=O)[O-])c1 (stereo unspecified) | -5.49% [at 52.9 µM] (inactive) | –
CCC(C)(CCC(C)C)C(=O)[O][Sn]([CH3])([CH3])[O]C(=O)C(C)(CC)CCC(C)C (stereo unspecified) | 22.5% (inactive) | –
C=CCn1c(=O)n(CC=C)c(=O)n(CC=C)c1=O | – | 2.82 µM (active)
c1ccc(SSc2ccccc2)cc1 | 1.67% (inactive) | –
Nc1ccc(Oc2ccc(Cl)cc2)cc1 | – | 17.5 µM (active)
Oc1cc(Cl)cc(Cl)c1Cl | -33.4% (inactive) | –
CC(C(=O)O)c1ccc2c(c1)[nH]c1ccc(Cl)cc12 (stereo unspecified) | 20.9% [at 52.9 µM] (inactive) | –
C#C[C@]1(OC(C)=O)CC[C@H]2[C@@H]3CCC4=C[C@@H](OC(C)=O)CC[C@@H]4[C@H]3CC[C@@]21C | 268% [at 52.9 µM] (inactive) | –
OC12N=C(c3ccccc3)SC1Cc1cc(Cl)ccc12 (stereo unspecified) | – | 31.7 µM (active)
C=CC(=O)Nc1cc2c(Nc3ccc(F)c(Cl)c3)ncnc2cc1OCCCN1CCOCC1 | – | 12.3 µM (active)
CCCCCCC1CCCC(=O)O1 (stereo unspecified) | -1.38% (inactive) | –
CCc1oc2ccccc2c1C(=O)c1cc(I)c(O)c(I)c1 | 28.4% [at 52.9 µM] (inactive) | –
NC(=S)NC(N)=S | 3.86% (inactive) | –
O=C(/C=C/c1ccc(O)c(O)c1)O[C@@H](C(=O)O)[C@@H](OC(=O)/C=C/c1ccc(O)c(O)c1)C(=O)O | 1.18% (inactive) | –
CC(C)(C)CC(C)(C)c1ccc(Nc2ccc(C(C)(C)CC(C)(C)C)cc2)cc1 | -20% [at 10.5 µM] (inactive) | –
O=c1c(O)c(-c2ccc(O)cc2O)oc2cc(O)cc(O)c12 | -6.36% (inactive) | –
Cc1ccc(N/N=c2\c(=O)cc/c(=N\Nc3ccc(S(=O)(=O)O)cc3)c2=O)c(C)c1 | -20.5% (inactive) | –
[Cl][Pt-2]([Cl])([Cl])[Cl] | 12.6% (inactive) | –
NC(=O)c1cccc([N+](=O)[O-])c1 | 14.4% (inactive) | –
Cc1cc(C)c(/C=C2\C(=O)Nc3ccccc32)[nH]1 | -31.1% [at 52.9 µM] (inactive) | –
OC[C@H]1O[C@H](O[C@H]2O[C@H](CO)[C@@H](O)[C@H](O)[C@H]2O)[C@H](O)[C@@H](O)[C@@H]1O | 3.01% (inactive) | –
CN1CCCCC1CCN1c2ccccc2Sc2ccc(S(C)=O)cc21 (stereo unspecified) | 10.3% [at 52.9 µM] (inactive) | –
CCCCCC(C)OC(=O)COc1ccc(Cl)c2cccnc12 (stereo unspecified) | – | 12.6 µM (active)
Cc1cc(C(C)(C)C)c(O)c(C)c1Cn1c(=O)n(Cc2c(C)cc(C(C)(C)C)c(O)c2C)c(=O)n(Cc2c(C)cc(C(C)(C)C)c(O)c2C)c1=O | – | 7.97 µM (active)
CCOC(=O)c1ccc(C2CCC(NC[C@H](O)COc3ccc(O)c(NS(C)(=O)=O)c3)CC2)cc1 (stereo partly specified) | 157% (inactive) | –
O=S(=O)(O)c1ccccc1/C=C/c1ccc(-c2ccc(/C=C/c3ccccc3S(=O)(=O)O)cc2)cc1 | 53.6% (inactive) | –
